In PubChem BioAssay (Tox21):
Activity calls are given as the source filed them. Entries that show only a call come without a potency. Unless noted, the call rests on the fitted dose curve.

Molecular target: Gonadotropin-releasing hormone receptor (Homo sapiens) (UniProt P30968)
Sequence (P30968 whole entry, looked up): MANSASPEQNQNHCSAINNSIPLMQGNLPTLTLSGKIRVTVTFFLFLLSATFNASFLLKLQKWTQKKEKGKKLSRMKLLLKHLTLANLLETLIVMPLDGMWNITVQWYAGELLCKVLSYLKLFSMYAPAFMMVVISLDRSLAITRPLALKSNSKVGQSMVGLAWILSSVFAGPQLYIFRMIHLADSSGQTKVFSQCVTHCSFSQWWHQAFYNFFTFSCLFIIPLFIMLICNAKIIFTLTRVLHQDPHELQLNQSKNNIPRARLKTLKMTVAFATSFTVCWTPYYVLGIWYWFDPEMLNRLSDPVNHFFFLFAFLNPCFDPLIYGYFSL
Assay: Human gonadotropin-releasing hormone receptor (GnRHR) small molecule agonists, calcium flux assay in GnRHR-HEK293 cells (AID 1920063); further: nearly all actives have a fitted effect of over 35% in size
Details: calcium flux fluorescence, agonist mode; series mostly up to 57.6 µM
How it was run: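 We seeded human GnRHR-expressing HEK293 cells for 18 hours, loaded them with calcium dye for an hour at 37 C, added test compounds, and recorded fluorescence intensity kinetically for three minutes.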
With `N#CCCO` the Potency was “inactive”.
In the case of `C=CCSSCC=C`, the Potency is reported as “inactive”.
With `N#Cc1ccc(Cl)cc1` the Potency was “inactive”.
In the case of `C=CCc1cc(OC)c2c(c1)OCO2`, the Potency is reported as “inactive”.
For `c1ccc(-c2cccc(-c3ccccc3)c2)cc1`, the Potency was “inactive”.
In the case of `c1ccc(NNc2ccccc2)cc1`, the Potency is reported as “inactive”.
For `O=c1[nH]c2ccccc2n1C1CCN(CCCC(c2ccc(F)cc2)c2ccc(F)cc2)CC1`, the Potency was “inactive”.
With `CCCCCCCCCCn1cc[n+](C)c1` the Potency was “inactive”.
With `OCCSSCCO` the Potency was “inactive”.
With `CCN` the Potency was “inactive”.
For `N#Cc1ccc(O)cc1`, the Potency was “inactive”.
In the case of `NCCOS(=O)(=O)O`, the Potency is reported as “inactive”.
With `O=NN(c1ccccc1)c1ccccc1` the Potency was “inactive”.
For `COC(=O)Nc1cccc(OC(=O)Nc2cccc(C)c2)c1`, the Potency was “inactive”.
In the case of `CC(Br)C(=O)O` (centres undefined), the Potency is reported as “inactive”.
With `O=S1OCC2C(CO1)C1(Cl)C(Cl)=C(Cl)C2(Cl)C1(Cl)Cl` (centres undefined) the Potency was “inactive”.
With `ClC1=C(Cl)C2(Cl)C3C(Cl)C(Cl)CC3C1(Cl)C2(Cl)Cl` (centres undefined) the Potency was “inactive”.
For `ClC(Cl)(Cl)Br`, the Potency was “inactive”.
With `CCN(CC)Cc1nccn1-c1ccc([N+](=O)[O-])cc1C(=O)c1ccccc1Cl` the Potency was “inactive”.
With `Cl/C=C/CCl` the Potency was “inactive”.
With `CCCCCCCCSC(=O)Oc1cc(Cl)nnc1-c1ccccc1` the Potency was “inactive”.
For `Cc1ccc(N)cc1N`, the Potency was “inactive”.
For `[O-][Cl+]O`, the Potency was “inactive”.
In the case of `OCCOc1ccccc1`, the Potency is reported as “inactive”.
For `CC(C)Nc1ccc(Nc2ccccc2)cc1`, the Potency was “inactive”.
With `O=C(CCN1CC1)OCC(CO)(COC(=O)CCN1CC1)COC(=O)CCN1CC1` the Potency was “inactive”.
For `CC(C)(C)C(O)(CCc1ccc(Cl)cc1)Cn1cncn1` (centres undefined), the Potency was “inactive”.
In the case of `CC1COC2(c3ccccc3Cl)c3cc(Cl)ccc3NC(=O)CN12` (centres undefined), the Potency is reported as “inactive”.
In the case of `CC(C)(C)OOC(C)(C)CCC(C)(C)OOC(C)(C)C`, the Potency is reported as “inactive”.
With `N#CC(c1ccccc1)c1ccccc1` the Potency was “inactive”.
For `O=C(Cl)OCCOCCOC(=O)Cl`, the Potency was “inactive”.
In the case of `CCN(CC)C(=O)C(C)Oc1cccc2ccccc12` (centres undefined), the Potency is reported as “inactive”.
In the case of `CN(C)CCC#N`, the Potency is reported as “inactive”.
For `CCN(CCO)CCO`, the Potency was “inactive”.
For `O=C(NCO)NCO`, the Potency was “inactive”.
For `Nc1c(Br)cc([N+](=O)[O-])cc1[N+](=O)[O-]`, the Potency was “inactive”.
With `Cc1cccc(N)c1N` the Potency was “inactive”.
With `CC(C)C(=O)OCC(C)(C)C(OC(=O)C(C)C)C(C)C` (centres undefined) the Potency was “inactive”.

Molecular target: KiSS-1 receptor (Homo sapiens) (UniProt Q969F8)
Sequence (Q969F8 whole entry, looked up): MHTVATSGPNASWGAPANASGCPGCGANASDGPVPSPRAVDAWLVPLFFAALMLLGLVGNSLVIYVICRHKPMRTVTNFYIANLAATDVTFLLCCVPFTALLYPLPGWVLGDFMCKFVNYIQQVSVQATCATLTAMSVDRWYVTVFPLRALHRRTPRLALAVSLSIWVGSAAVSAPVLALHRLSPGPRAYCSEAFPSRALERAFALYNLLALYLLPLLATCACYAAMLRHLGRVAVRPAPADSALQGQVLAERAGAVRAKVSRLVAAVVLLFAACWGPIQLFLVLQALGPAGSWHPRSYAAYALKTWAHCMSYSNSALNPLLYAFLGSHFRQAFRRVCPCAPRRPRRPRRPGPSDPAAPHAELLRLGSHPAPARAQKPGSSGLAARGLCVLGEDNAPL
Assay: Human kisspeptin (KISS1R) small molecule agonists, calcium flux assay in KISS1R-HEK293 cells (AID 1920064; active means well fitted activation curve with a large enough effect in the repeat runs)
Details: KISS1R-HEK293, calcium flux fluorescence, agonist; series mostly up to 76.8 µM
How it was run: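 Kinetic calcium assay, 1 s sampling over 3 min at Ex/Em 480/540, in HEK293 cells engineered with human KISS1R; compounds delivered in DMSO after 1 h dye loading.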
In the case of `N#CCCO`, the Potency is reported as “inactive”.
With `C=CCSSCC=C` the Potency was “inactive”.
In the case of `N#Cc1ccc(Cl)cc1`, the Potency is reported as “inactive”.
With `C=CCc1cc(OC)c2c(c1)OCO2` the Potency was “inactive”.
In the case of `c1ccc(-c2cccc(-c3ccccc3)c2)cc1`, the Potency is reported as “inactive”.
For `c1ccc(NNc2ccccc2)cc1`, the Potency was “inactive”.
For `O=c1[nH]c2ccccc2n1C1CCN(CCCC(c2ccc(F)cc2)c2ccc(F)cc2)CC1`, the Potency was “inactive”.
For `CCCCCCCCCCn1cc[n+](C)c1`, the Potency was “inactive”.
For `OCCSSCCO`, the Potency was “inactive”.
In the case of `CCN`, the Potency is reported as “inactive”.
For `N#Cc1ccc(O)cc1`, the Potency was “inactive”.
For `NCCOS(=O)(=O)O`, the Potency was “inactive”.
In the case of `O=NN(c1ccccc1)c1ccccc1`, the Potency is reported as “inactive”.
In the case of `COC(=O)Nc1cccc(OC(=O)Nc2cccc(C)c2)c1`, the Potency is reported as “inactive”.
With `CC(Br)C(=O)O` (centres undefined) the Potency was “inactive”.
For `O=S1OCC2C(CO1)C1(Cl)C(Cl)=C(Cl)C2(Cl)C1(Cl)Cl` (centres undefined), the Potency was “inactive”.
With `ClC1=C(Cl)C2(Cl)C3C(Cl)C(Cl)CC3C1(Cl)C2(Cl)Cl` (centres undefined) the Potency was “inactive”.
In the case of `ClC(Cl)(Cl)Br`, the Potency is reported as “inactive”.
In the case of `CCN(CC)Cc1nccn1-c1ccc([N+](=O)[O-])cc1C(=O)c1ccccc1Cl`, the Potency is reported as “inactive”.
With `Cl/C=C/CCl` the Potency was “inactive”.
For `CCCCCCCCSC(=O)Oc1cc(Cl)nnc1-c1ccccc1`, the Potency was “inactive”.
With `Cc1ccc(N)cc1N` the Potency was “inactive”.
For `[O-][Cl+]O`, the Potency was “inactive”.
With `OCCOc1ccccc1` the Potency was “inactive”.
With `CC(C)Nc1ccc(Nc2ccccc2)cc1` the Potency was “inactive”.
For `O=C(CCN1CC1)OCC(CO)(COC(=O)CCN1CC1)COC(=O)CCN1CC1`, the Potency was “inactive”.
With `CC(C)(C)C(O)(CCc1ccc(Cl)cc1)Cn1cncn1` (centres undefined) the Potency was “inactive”.
In the case of `CC1COC2(c3ccccc3Cl)c3cc(Cl)ccc3NC(=O)CN12` (centres undefined), the Potency is reported as “inactive”.
With `CC(C)(C)OOC(C)(C)CCC(C)(C)OOC(C)(C)C` the Potency was “inactive”.
For `N#CC(c1ccccc1)c1ccccc1`, the Potency was “inactive”.
In the case of `O=C(Cl)OCCOCCOC(=O)Cl`, the Potency is reported as “inactive”.
With `CCN(CC)C(=O)C(C)Oc1cccc2ccccc12` (centres undefined) the Potency was “inactive”.
With `CN(C)CCC#N` the Potency was “inactive”.
With `CCN(CCO)CCO` the Potency was “inactive”.
With `O=C(NCO)NCO` the Potency was “inactive”.
In the case of `Nc1c(Br)cc([N+](=O)[O-])cc1[N+](=O)[O-]`, the Potency is reported as “inactive”.
With `Cc1cccc(N)c1N` the Potency was “inactive”.
For `CC(C)C(=O)OCC(C)(C)C(OC(=O)C(C)C)C(C)C` (centres undefined), the Potency was “inactive”.

Test system: not listed separately
Assay: G protein-coupled receptor (GPCR) small molecule agonists, calcium flux assay: HEK293 wild type cell line counter screen (AID 1920065)
Details: HEK293 WT calcium flux, fluorescence, agonist mode; series mostly up to 57.6 µM
How it was run: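 Calcium-sensitive dye, loaded 1 h at 37 C into cells cultured 18 h, reports compound-evoked calcium release as fluorescence (Ex/Em 480/540), measured over 3 min. Agonist mode; 15-point titrations, triplicate.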
For `N#CCCO`, the Potency was “inactive”.
For `C=CCSSCC=C`, the Potency was “inactive”.
For `N#Cc1ccc(Cl)cc1`, the Potency was “inactive”.
In the case of `C=CCc1cc(OC)c2c(c1)OCO2`, the Potency is reported as “inactive”.
For `c1ccc(-c2cccc(-c3ccccc3)c2)cc1`, the Potency was “inactive”.
For `c1ccc(NNc2ccccc2)cc1`, the Potency was “inactive”.
For `O=c1[nH]c2ccccc2n1C1CCN(CCCC(c2ccc(F)cc2)c2ccc(F)cc2)CC1`, the Potency was “inactive”.
For `CCCCCCCCCCn1cc[n+](C)c1`, the Potency was “inactive”.
For `OCCSSCCO`, the Potency was “inactive”.
For `CCN`, the Potency was “inactive”.
For `N#Cc1ccc(O)cc1`, the Potency was “inactive”.
In the case of `NCCOS(=O)(=O)O`, the Potency is reported as “inactive”.
With `O=NN(c1ccccc1)c1ccccc1` the Potency was “inactive”.
In the case of `COC(=O)Nc1cccc(OC(=O)Nc2cccc(C)c2)c1`, the Potency is reported as “inactive”.
In the case of `CC(Br)C(=O)O` (centres undefined), the Potency is reported as “inactive”.
With `O=S1OCC2C(CO1)C1(Cl)C(Cl)=C(Cl)C2(Cl)C1(Cl)Cl` (centres undefined) the Potency was “inactive”.
With `ClC1=C(Cl)C2(Cl)C3C(Cl)C(Cl)CC3C1(Cl)C2(Cl)Cl` (centres undefined) the Potency was “inactive”.
For `ClC(Cl)(Cl)Br`, the Potency was “inactive”.
In the case of `CCN(CC)Cc1nccn1-c1ccc([N+](=O)[O-])cc1C(=O)c1ccccc1Cl`, the Potency is reported as “inactive”.
In the case of `Cl/C=C/CCl`, the Potency is reported as “inactive”.
In the case of `CCCCCCCCSC(=O)Oc1cc(Cl)nnc1-c1ccccc1`, the Potency is reported as “inactive”.
With `Cc1ccc(N)cc1N` the Potency was “inactive”.
For `[O-][Cl+]O`, the Potency was “inactive”.
For `OCCOc1ccccc1`, the Potency was “inactive”.
In the case of `CC(C)Nc1ccc(Nc2ccccc2)cc1`, the Potency is reported as “inactive”.
With `O=C(CCN1CC1)OCC(CO)(COC(=O)CCN1CC1)COC(=O)CCN1CC1` the Potency was “inactive”.
For `CC(C)(C)C(O)(CCc1ccc(Cl)cc1)Cn1cncn1` (centres undefined), the Potency was “inactive”.
With `CC1COC2(c3ccccc3Cl)c3cc(Cl)ccc3NC(=O)CN12` (centres undefined) the Potency was “inactive”.
With `CC(C)(C)OOC(C)(C)CCC(C)(C)OOC(C)(C)C` the Potency was “inactive”.
In the case of `N#CC(c1ccccc1)c1ccccc1`, the Potency is reported as “inactive”.
In the case of `O=C(Cl)OCCOCCOC(=O)Cl`, the Potency is reported as “inactive”.
With `CCN(CC)C(=O)C(C)Oc1cccc2ccccc12` (centres undefined) the Potency was “inactive”.
With `CN(C)CCC#N` the Potency was “inactive”.
With `CCN(CCO)CCO` the Potency was “inactive”.
With `O=C(NCO)NCO` the Potency was “inactive”.
In the case of `Nc1c(Br)cc([N+](=O)[O-])cc1[N+](=O)[O-]`, the Potency is reported as “inactive”.
For `Cc1cccc(N)c1N`, the Potency was “inactive”.
In the case of `CC(C)C(=O)OCC(C)(C)C(OC(=O)C(C)C)C(C)C` (centres undefined), the Potency is reported as “inactive”.
